Bioassay records as filed in PubChem.
Only some compounds are listed: those with a hit (about 4.3% of all), similar ones and a draw of the others.
HSF-1 act: increases HSF-1 driven luciferase reporter signal; NIH3T3-HGL HSF-1 luciferase reporter, MG132, 8 h; 100% = twice DMSO control signal; activation, % at 9 µM; 300,000 tested, 1.7% active; AID 504408;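 active = mean replicate activation of at least 50% with a set share of replicates each reaching 50%; inconclusive = only one of those two conditions met; inactive = mean below 50% and too few replicates reaching it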;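 also: 0% = median of the neutral control wells and 100% = twice that signal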
HSF1 inhib: HSF1 inhibition; NIH3T3-HGL HSE-luciferase, MG132-induced, luminescence 8 h; stronger effect = lower value; activity change, negative = inhibition, % at 7.5 µM (by protocol); 300,000 tested, 0.77% active; AID 2098;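 active = more than half of replicate wells show activity change below -50%, luminescence cut by over half; inconclusive = some wells, but at most half, below -50%; inactive = no replicate well below -50%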;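 also: luciferase reports HSF-1 transcriptional activity via heat shock element; 0% = median of DMSO wells and -100% = zero luminescence signal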
MITF act: MITF TRPM1 promoter activation in melanoma cells. SK-MEL-5 TRPM1-promoter luciferase, 24 h; % of positive control, neutral wells = 0. activation, % at 12.5 µM. 300,000 tested, 0.75% active;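 active = mean activation of at least 80% with every replicate also reaching 80%; inconclusive = mean reaches 80% but some replicate falls short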;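 also: 0% = neutral control wells and 100% = parthenolide positive control wells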
Wnt act: activators of Wnt/beta-catenin signaling. Wnt/beta-catenin reporter cell assay, activator, plate reader. activation, % at 9.35 µM. 300,000 tested, 1.2% active; in the data active = activation above about 30%, passing the limit was not always enough; inconclusive = no clear call, values can overlap the other calls;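 also: 0% = neutral control wells and 100% = positive control wells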
SMARCA2 act: activators of SMARCA2 function; MG213 cells, MMTV-luciferase reporter, dexamethasone, overnight; activation, % at 9.1 µM; 370,000 tested, 1% active; AID 652017; in the data active = activation above about 7.8%;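 also: 0% = vehicle wells and 100% = reference activator wells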
esBAF inh: SWI/SNF esBAF complex inhibition; mouse ES cells, Bmi1-luciferase knock-in reporter, 24 h; 100% = twice the neutral-well signal; reporter increase, % at 12.5 µM; 350,000 tested, 2% active; AID 602393; in the data active = activation above about 40%; inconclusive = no clear call, values can overlap the other calls;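 also: 0% = median of the plate's neutral control wells and 100% = double that signal; a rise in the Bmi1 reporter signal indicates esBAF inhibition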
SMARCA2 act conf: SMARCA2 activation, confirmation screen; MG213 cells, MMTV-luciferase with dexamethasone, luminescence, overnight; MG213 cells expressing E1A, Rb sequestered; DMSO wells 0%, reference activator 100%; AID 652260; activation, % at 9.1 µM; shares compounds with SMARCA2 act; 3,500 tested, 30% active;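 active = activation above its plate's cutoff, the mean activation of tested wells plus 3 SD, cut at about 7.9% in these data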
VP16 Luc act: activates GAL4-VP16 luciferase, flagging SMARCA2 activator hits; shares compounds with SMARCA2 act; HEK293 GAL4-VP16 pG5luc reporter, luciferase luminescence; scaled: DMSO wells 0%, SAHA wells 100%; activation, % at 9.1 µM; 3,500 tested, 41% active; AID 686939;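 active = activation above the solvent-only control well mean plus 3 SD, averaged across control plates, cut at about 5.2% in these data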
Numbers without * were called inactive; ? = inconclusive; / = no result shown.

SMILES	HSF-1 act	HSF1 inhib	MITF act	Wnt act	SMARCA2 act	esBAF inh	SMARCA2 act conf	VP16 Luc act
CCC(=O)N(C)C[C@@H]1Oc2cc(-c3cncnc3)ccc2S(=O)(=O)N([C@H](C)CO)C[C@H]1C	/	/	/	/	/	1	/	/
CCc1nc2ccc(C(=O)N(C)Cc3ccccc3)cn2c1N(C)Cc1ccc(OC)cc1	/	/	/	-2	9.9*	3	4	1
COc1ccc(C2CC(=O)c3ccccc3O2)cc1 (stereo unspecified)	14	13	126*	43*	8.6*	61*	8	3
Cc1cc(/C=C(\C#N)C(=O)NC2CCCCCC2)c(C)[nH]1	20	10	51	/	0	/	/	/
CC(C)NC[C@H]1[C@H](c2ccc(C3=CCCCC3)cc2)[C@@H](CO)N1C(=O)NC(C)C	/	/	/	/	/	-2	/	/
Cc1ccc(NC(=S)NC2CC3CCCC(C2)N3Cc2ccco2)cc1 (stereo unspecified)	-1	-9	4	0	10*	7	-2	2
CCCS(=O)(=O)c1nc(S(=O)(=O)c2ccc(C)cc2)c(N2CCCC2)s1	31	4	-8	/	1	1	/	/
CNC(=O)C[C@@H]1CC[C@@H]2[C@H](COc3ccc(NC(=O)Nc4cc(C)cc(C)c4)cc3C(=O)N2C)O1	/	/	/	/	/	-3	/	/
COc1cc(/C=N/Nc2ccccn2)ccc1O	37	47	29	37*	9.6*	/	7	10*
COc1cccc(CC(NC(C)=O)C(=O)NC2CCN(c3c4c(nc5ncnn35)CCC4)CC2)c1 (stereo unspecified)	/	/	2	/	8.4*	/	-2	0
Cc1ccc(S(=O)(=O)N(C)C[C@H]2Oc3ccc(NS(C)(=O)=O)cc3C(=O)N([C@H](C)CO)C[C@@H]2C)cc1	/	/	/	/	/	6	/	/
COc1ccc(-n2c(C)c3c(OC)cccc(=O)c3c2C)cc1	/	/	-3	/	11*	1	-3	1
CO[C@H]1CN(C)C(=O)c2ccc(NC(C)=O)cc2OC[C@H](C)NC[C@@H]1C	/	/	/	/	/	0	/	/
COc1cccc(NC(=O)N(C)C[C@@H]2OCc3ccccc3-c3c(n(C)c4ccccc34)C(=O)N([C@H](C)CO)C[C@@H]2C)c1	/	/	/	/	/	12	/	/
Cc1noc(C)c1NC(=O)N1C[C@H](O)COC[C@H]2O[C@H](CC(=O)NCC3CCCCC3)CC[C@@H]21	/	/	/	/	/	1	/	/
CCOCCCNc1nc2ccccc2[nH]1	21	3	3	/	-2	13	/	/
COc1cccc(-c2ccc3c(c2)[C@H]2[C@H](CCN2C(=O)C2CCC2)[C@H](CO)N3)c1	/	/	/	/	/	2	/	/
Cc1ccc2c(c1)N(CC(=O)NCC(C)c1ccccc1)C(=O)c1cccnc1O2 (stereo unspecified)	3	3	7	-1	12*	28	-3	0
CCc1ccc(NCc2nc3ccccc3c(=O)[nH]2)cc1	23	15	21	35*	8.3*	3	11*	14*
CC(C)NC(=O)N(C)C[C@@H]1Oc2ccc(NC(=O)Cn3cnnn3)cc2C(=O)N([C@@H](C)CO)C[C@H]1C	/	/	/	/	/	-7	/	/
Cc1ccc(NC(=O)c2ccc([N+](=O)[O-])o2)cc1S(=O)(=O)N1CCOCC1	75*	66	-83	/	17*	/	14*	2
c1coc(-c2nnc(-c3ccc4c(c3)OCO4)o2)c1	/	/	/	16	10*	/	8.4*	11*
COc1ccc(C)cc1NC(=O)c1ccccc1NS(=O)(=O)c1cccc2cccnc12	-15	-7	-13	/	8.1*	0	-3	-1
CO[C@H]1CN(C)C(=O)c2cc(NC(C)=O)ccc2OC[C@@H](C)NC[C@H]1C	/	/	/	/	/	-2	/	/
C[C@H]1CN([C@@H](C)CO)C(=O)c2cc(-c3cccc(C#N)c3)cnc2O[C@@H]1CN(C)Cc1cccnc1	/	/	/	/	/	-16	/	/
SMILES	HSF-1 act	HSF1 inhib	MITF act	Wnt act	SMARCA2 act	esBAF inh	SMARCA2 act conf	VP16 Luc act
Cc1ccc2nc(Cl)c3cc(C(=O)NCCCN4CCCC4)sc3c2c1	1	0	7	-4	14*	0	10*	1
CS(=O)(=O)Nc1ccc2c(c1)[C@@H]1C[C@@H](CC(=O)NCc3cc(F)ccc3F)O[C@@H](CO)[C@@H]1O2	/	/	/	/	/	9	/	/
CCN(CC)CCn1c2ccccc2c2cnc(N)c(C#N)c21	-29	-22	-56	/	47*	/	71*	-2
CC(COc1ccc(C(C)C)cc1)NC(=O)c1ccc(Br)o1 (stereo unspecified)	5	-5	-4	-2	10*	-4	6	0
O=C1CC(c2cc(-c3ccccc3)no2)C1	22	8	74	22	9.7*	38	3	7.5*
O=C(OCC(=O)c1ccc[nH]1)c1ccc(Br)cc1	/	/	/	2	1	-9	/	/
c1ccc(-c2ccccc2-c2nc(-c3cccnc3)no2)cc1	-14	-7	4	/	-2	-2	/	/
COc1ccc(C2=NN(C(=O)CCC(=O)O)C(c3cccs3)C2)cc1 (stereo unspecified)	10	1	-8	0	-1	/	/	/
Cc1c(/C=N/NC(=O)c2ccc(Br)o2)cnn1C	61*	21	/	14	14*	/	2	1
N#Cc1c(NC(=O)C2CC2)sc2c1CCCCC2	49	22	11	/	8.9*	/	7	7.4*
Cc1ccc(CSC2=Nc3ccccc3C3=NC(=O)CN23)cc1	41	40	14	7	-1	/	/	/
COC(=O)c1ccc2c(c1)N(C)CCS2	4	0	5	1	1	-4	/	/
C[C@@H]1CN([C@H](C)CO)C(=O)c2cc(C#Cc3cccc(F)c3)cnc2O[C@H]1CN(C)C(=O)C1CCC1	/	/	/	/	/	5	/	/
COc1ccc(NC(=O)c2cc3ccccc3oc2=O)cc1	/	/	/	2	3	-77	/	/
COc1ccc(Br)cc1CN(C)CC(=O)Nc1c(Cl)ccc(C)c1Cl	-1	2	5	-2	8.1*	/	-6	0
C=CCN1CCc2c(cc(O)c(O)c2Cl)C(c2ccccc2)C1 (stereo unspecified)	2	4	8	-3	9.2*	2	5	1
Cc1ccc(C)c(N2CCN(c3cnn(-c4nc5ccccc5s4)c(=O)c3Cl)CC2)c1	-4	0	29	29	9.3*	6	4	6.5*
CC(C)CC#Cc1ccc2c(c1)O[C@@H](CN(C)Cc1cccc(F)c1)[C@H](C)CN([C@@H](C)CO)S2(=O)=O	/	/	/	/	/	1	/	/
CCOC(=O)N1CCC(NCCNC(=O)c2cccs2)CC1	0	-5	2	-6	-1	/	/	/
